# Laboratory results as given in PubChem BioAssay (NCI).
# This is part of a sample that, as a whole, favours compounds with a hit. Of some 83,000 tested, about 20% had one in any assay.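 Assay: single dose, 48 h. Readout: percent growth (0 = no net growth; negative = cell death). Active: <10.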 A number with no mark means an inactive call. Calls of active or inactive are those of the source.
# Assays:
# Assay in all cases: NCI-60 one-dose screen, 48 h (100 = growth as untreated, 0 = no growth, -100 = all killed)
# Settings in all cases: 10 µM unless noted
# [1] = test system: HCT-15 colon
# [2] = test system: HT29 colon
# [3] = test system: SNB-75 CNS
# [4] = test system: SNB-19 CNS
# [5] = test system: U251 CNS
# [6] = test system: PC-3 prostate
# [7] = test system: SK-MEL-5 melanoma
# [8] = test system: UACC-62 melanoma
# [9] = test system: LOX IMVI melanoma
# [10] = test system: SK-MEL-28 melanoma
# [11] = test system: SK-MEL-2 melanoma
# [12] = test system: EKVX NSCLC
# [13] = test system: SN12C renal
# [14] = test system: UO-31 renal
# [15] = test system: TK-10 renal
# [16] = test system: ACHN renal
# [17] = test system: CAKI-1 renal
# [18] = test system: A498 renal
# [19] = test system: CCRF-CEM leukemia
# [20] = test system: MOLT-4 leukemia
Compound,growth [1],growth [2],growth [3],growth [4],growth [5],growth [6],growth [7],growth [8],growth [9],growth [10] [%],growth [11],growth [12],growth [13],growth [14],growth [15] [%],growth [16],growth [17],growth [18],growth [19],growth [20]
CC1(C)CC[C@]23CC[C@]4(C)[C@H](CC[C@@H]5[C@@]6(C)CCCN(CO)C(C)(C)[C@@H]6CC[C@]54C)[C@H]2[C@H]1OC3,7.34% (active),21%,112%,56.6%,32.5%,73.6%,100%,101%,-80.9% (active),103,98.4%,90.9%,89.6%,76.7%,129,96.7%,62.1%,107%,58.5%,35.4%
CS(=O)(=O)c1ccc(-c2nn(-c3ccccc3)cc2/C=N/NC(=O)c2nc(N)n[nH]2)cc1,88.9%,101%,103%,101%,101%,100%,98.6%,90.8%,84.7%,108,108%,90.3%,94.7%,96.8%,110,93.7%,96.6%,101%,43.7%,67.1%
CNC(=O)c1cc(-c2ccc(NS(=O)(=O)c3ccc(C)cc3)cc2)nc2cccnc12,105%,109%,104%,99.8%,101%,99.7%,103%,90.4%,100%,119,102%,95.9%,103%,81.5%,118,104%,94.4%,106%,109%,100%
COc1cc(OC)cc(C(=O)Nc2cccc(C#Cc3cccc4[nH]nc(N)c34)c2)c1,31.1%,7.34% (active),-18.6% (active),57.2%,22.5%,31.9%,-32.6% (active),23.1%,31.9%,50.3,-24.2% (active),61.1%,30.4%,32.2%,54.3,35.4%,24.5%,-19.2% (active),13%,20.5%
Cc1nc2ncc(-c3ccc4ncnc(NCc5ccccc5)c4c3)cc2[nH]1,103%,82.8%,13%,67.7%,75.4%,40.8%,82.8%,64.3%,41.3%,63.1,74%,25.3%,32.3%,45.4%,22.6,64.9%,19.3%,-18.2% (active),68.5%,45.2%
CCCC(=O)NC(c1cccnc1)c1cc(C(C)(C)C)c2cccnc2c1O (stereo not given),35.4%,34%,37.4%,31.6%,18.6%,44.1%,-15.4% (active),7.53% (active),20.3%,24.6,30.5%,21.7%,29.5%,13.6%,42.3,12.1%,16.2%,13.6%,9.16% (active),14.2%
O=C1[C@H]2Cc3c([nH]c4ccccc34)[C@@H](c3ccc(Cl)cc3)N2C(=O)CN1C1CCN(Cc2ccccc2)CC1,23.7%,27.1%,79.8%,66.5%,63.7%,30.4%,56.1%,75.4%,17.4%,67.8,84.7%,41.3%,45.9%,26.4%,82.3,40.6%,38%,74.8%,43.3%,27.1%
COc1cc(-c2nnc(SCc3ccc(O)c4ncccc34)n2-c2ccccc2)cc(OC)c1OC,12.8%,16.7%,-6.25% (active),9.25% (active),4.28% (active),15.4%,-62.4% (active),-37.4% (active),-22.2% (active),17.9,24.6%,4.34% (active),8.79% (active),-30.2% (active),15.2,4.84% (active),1.72% (active),1.54% (active),5.95% (active),4.98% (active)
N#Cc1cn(Cc2ccc(Cl)cc2Cl)c(C(=O)c2ccc(Br)cc2)c1N,94.6%,102%,89.6%,69.5%,86.1%,86.9%,97.5%,82.8%,90.1%,99,97.9%,93.8%,101%,81.6%,101,99%,92.3%,86.7%,108%,98.9%
N#Cc1c(-c2cccs2)cc(-c2cnccn2)nc1SCC(=O)c1ccc(F)cc1,100%,105%,58.5%,97.7%,104%,87.2%,96.4%,81.1%,85.4%,100,102%,58.9%,80.3%,54.7%,89.3,92.2%,59.7%,8.83% (active),94.5%,92.7%
COc1cc2nc(Cl)nc(Nc3cccc(C4=Nc5c(N)nc(N)nc5NC(c5ccc(Cl)cc5)C4)c3)c2cc1OC (stereo not given),-7.82% (active),3.99% (active),89.9%,12.8%,-52.4% (active),62.8%,70.6%,92%,-52.3% (active),73.9,76.9%,95.3%,73.7%,89.9%,115,102%,86.8%,99.4%,3.94% (active),10%
CC(=O)N(C)C1CCc2c(sc(NC(=O)c3ccc(C(C)(C)C)cc3)c2C(N)=O)C1 (stereo not given),57.1%,77.7%,39.2%,74.7%,51.8%,45.9%,91.7%,85.7%,29.5%,80,103%,75.5%,71.1%,89%,106,97.7%,64.8%,80%,69.3%,75.2%
COc1ccc([C@@H]2c3[nH]c4ccccc4c3C[C@H]3C(=O)N(C4CCN(CC5CCCCC5)CC4)CC(=O)N23)c(OC)c1,56.5%,1.45% (active),83.2%,86.4%,72.4%,49.3%,73.3%,93.9%,54.3%,89.1,95.9%,61.6%,81.6%,37.3%,98.2,81.3%,44.7%,78.9%,60.5%,46.1%
C#CC(=O)N(c1ccc(OC)cc1OC)C(C(=O)NCC(=O)OCC)c1cccs1 (stereo not given),56.6%,-7.89% (active),-71% (active),77.1%,5.16% (active),-13.2% (active),99.3%,82.6%,-78.8% (active),92.4,95%,36.4%,44.9%,-79.9% (active),105,-90.2% (active),-83.9% (active),57.2%,-53.8% (active),-22.2% (active)
